This is part of a sample that, as a whole, favours compounds with a hit. Of some 79,000 tested, about 15% had one in any assay. Unmarked numbers belong to inactive results. Active and inactive are the calls of the source. No stated cut-off is given here; in the data, active means growth inhibition above about 70%; inactive means the rest.
Assay: NCI Yeast Anticancer Drug Screen. Data for the wt1 strain (AID 149);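 further: 0% = growth of vehicle-treated wt1 cultures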
Details: S. cerevisiae wt1 strain (SPY 50644) growth inhibition, active compounds read high
Method: Growth inhibition of yeast strains with defined genetic alterations is measured as a screen for potential anti-cancer activity. Selected strains with alterations in DNA damage repair or cell cycle control were exposed to compounds and growth inhibition was measured relative to vehicle treated controls. The strain used in this assay is wt1

| Structure (SMILES) | growth inhibition (at 1.2 µM) | growth inhibition (at 3.7 µM) | growth inhibition (at 11.0 µM) | growth inhibition (at 33.0 µM) | growth inhibition (at 100.0 µM) |
| --- | --- | --- | --- | --- | --- |
| CC(C)=CCC/C(C)=C/CN1C(=O)C=CC1=O | 2% | 29% | 100% (active) | 100% (active) | 99% (active) |
| CCCCS(=O)(=O)Nc1ccc(Nc2c3ccccc3nc3ccccc23)c(OC)c1 | -38% | -34% | -36% | 44% | 96% (active) |
| CC(C)OC(=O)NNc1cccc(Cl)c1 | 1% | 8% | 35% | 95% (active) | 96% (active) |
| c1ccc2c(c1)ccn2CCc1c[nH]c2ccccc12 | -16% | -31% | -19% | 21% | 95% (active) |
| CC1(C)CC(=O)C(/C=N/c2nc(-c3ccc(Br)cc3)cs2)=C(O)C1 | 1% | 4% | 17% | 91% (active) | 60% |
| Clc1nc(Cl)nc(Nc2cccc3ccccc23)n1 | 6% | 14% | 36% | 88% (active) | 98% (active) |
| CC(C)OP(=O)(OC(C)C)/C(Cl)=N/Nc1ccc([N+](=O)[O-])cc1 | -10% | -10% | 19% | 38% | 85% (active) |
| Cc1cccc2c1C1c3c(C)cccc3C(CC(=O)O)CC1CC2 (stereo not given) | 2% | 77% (active) | 98% (active) | 96% (active) | 92% (active) |

Source: PubChem BioAssay (NCI)
